Measured values: PubChem BioAssay AID488815 (Broad Institute, 2010)
Entries with a potency or affinity are not part of this list. Records with an inconclusive call do not appear. Active and inactive are the calls of the source. How the calls were made is not given here.

These molecules were tested against CAAX prenyl protease 1 (Saccharomyces cerevisiae (strain ATCC 204508 / S288c)) (UniProt P47154) (assay: Ste24 protease inhibitors, dose response, biochemical, S. cerevisiae, plate reader, cherry-pick (AID 488815)). Details: yeast Ste24 protease activity; series mostly up to 10 µM.
Sequence of CAAX prenyl protease 1 (Saccharomyces cerevisiae (strain ATCC 204508 / S288c)) (P47154 whole entry, looked up): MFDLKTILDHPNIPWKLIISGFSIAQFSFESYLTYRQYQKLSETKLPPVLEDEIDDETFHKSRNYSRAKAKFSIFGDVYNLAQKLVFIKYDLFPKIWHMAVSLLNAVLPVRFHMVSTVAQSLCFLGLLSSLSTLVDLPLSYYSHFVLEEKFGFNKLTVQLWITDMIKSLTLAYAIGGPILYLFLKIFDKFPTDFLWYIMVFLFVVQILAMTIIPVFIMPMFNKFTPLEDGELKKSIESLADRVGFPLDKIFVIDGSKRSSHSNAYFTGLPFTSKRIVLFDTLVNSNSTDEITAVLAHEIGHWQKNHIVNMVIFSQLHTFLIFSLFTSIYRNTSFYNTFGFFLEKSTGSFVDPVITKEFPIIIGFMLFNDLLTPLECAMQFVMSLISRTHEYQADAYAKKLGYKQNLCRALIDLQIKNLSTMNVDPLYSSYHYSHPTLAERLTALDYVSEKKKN

| SMILES | outcome |
| --- | --- |
| O=[N+]([O-])c1ccc(C[n+]2c(-c3ccccc3)cc(-c3ccccc3)cc2-c2ccccc2)cc1 | inactive |
| CCOC(=O)[C@@H]1[C@H]2COc3ccc(Br)cc3[C@@H]2N2C(=O)N(c3cccc(C)c3)C(=O)[C@]12C | inactive |
| CC(C)OCCCNC(=O)c1c(N)n(CC2CCCO2)c2nc3ccccc3nc12 (configuration not stated) | inactive |
| CN1CCN(c2ccc([N+](=O)[O-])c(Sc3nncn3C)c2)CC1 | inactive |
| Cc1ccnc(-n2c(-c3ccco3)nc3ccccc3c2=O)c1 | inactive |
| c1ccc(CCCN2CCN(CCOC(c3ccccc3)c3ccccc3)CC2)cc1 | inactive |
| C=CCn1c(O)c(C(CC)=Nc2ccc(N(CC)CC)cc2)c(=O)[nH]c1=O | inactive |
